In PubChem BioAssay (Tox21) one finds Potency and outcome data, which are given here for nine molecules.

Records with an inconclusive call do not appear. The source made the active and inactive calls. Unless noted, calls come from the whole dose curve; as a rule, active = well fitted curve in the direction sought with a large enough effect in the repeat runs; inconclusive = weak or mixed curves; inactive = no such curve, though single readings can be large; an effect the other way counts as inactive or inconclusive.

Experiment [1] in a line: qHTS assay for small molecules that induce genotoxicity in human embryonic kidney cells expressing luciferase-tagged ATAD5 (AID 651632). Note: nearly all actives have a fitted effect of over 15% in size. Note: potency is the fitted concentration of half-maximal effect. The method in brief:
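Concentration-response screen for ATAD5 upregulation in HEK293T luciferase reporter cells; 16 hr treatment at 37C, then luminescence after 30 min with Amplite at room temperature.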

The nature of experiment [2]: qHTS assay for small molecule agonists of the p53 signaling pathway - cell viability (AID 651633; calls by dose curve;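 note: p53RE-bla HCT reporter cells with a stable beta-lactamase p53 reporter; series mostly up to about 83 µM; nearly all actives have a fitted effect of over 30% in size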). Summed up: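 p53RE-bla cells were treated with compound for 16 hours at 37 C. Cytotoxicity was then measured as CellTiter-Glo luminescence after 30 min at room temperature.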
Experiment [3] is described as follows: qHTS assay to test for compound auto fluorescence at 590 nm (red) in HepG2 cells (AID 720674). Summed up: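 HepG2 cells, 2,000 per well in MEM with 10% FBS, attached overnight at 37 C, then got 23 nL compound or DMSO. After 1 hr at 37 C, 5% CO2, red fluorescence was read at 540/590 nm against Rose Bengal sodium as reference.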
The nature of experiment [4]: qHTS assay to test for compound auto fluorescence at 535 nm (green) in HepG2 cells (AID 720675).
Experiment [5] can be described thus: qHTS assay to test for compound auto fluorescence at 590 nm (red) in HEK293 cells (AID 720679). The method in brief:
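Red-channel autofluorescence (Ex/Em 540/590 nm; Rose Bengal sodium reference) was measured after overnight 37C, 5% CO2 exposure of attached HEK293 cells, 2,000 per well in medium with 10% dialyzed FBS.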

Experiment [6] in a line: qHTS assay to test for compound auto fluorescence at 535 nm (green) in HEK293 cells (AID 720680).
Experiment [7] can be described thus: qHTS assay to test for compound auto fluorescence at 460 nm (blue) in HEK293 cell free culture (AID 720681). The method in brief: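 Compounds were added to cell-free DMEM with 10% FBS and fluorescence read directly. The blue channel used 405 nm excitation and 460 nm emission, with triamterene as the reference fluorophore.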
The nature of experiment [8]: qHTS assay to test for compound auto fluorescence at 590 nm (red) in HEK293 cell free culture (AID 720683). The method in brief: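 Cell-free wells of DMEM with 10% FBS received compound, and intrinsic fluorescence was read at excitation/emission 540/590 nm. Values expressed as equivalence to Rose Bengal sodium.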
Experiment [9] is described as follows: qHTS assay to test for compound auto fluorescence at 590 nm (red) in HepG2 cell free culture (AID 720684). Summed up: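 Auto fluorescence equivalency versus Rose Bengal sodium, red channel Ex/Em 540/590 nm; compounds in cell-free MEM/10% FBS; DMSO vehicle control.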
Experiment [10] in a line: qHTS assay to test for compound auto fluorescence at 460 nm (blue) in HepG2 cell free culture (AID 720685). Summed up: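 Cell-free plates of MEM plus 10% FBS received 23 nL compound or DMSO vehicle; blue-channel (405/460 nm) intensity scored against triamterene as reference fluorophore.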
Experiment [11] can be described thus: qHTS assay to test for compound auto fluorescence at 460 nm (blue) in HepG2 cells (AID 720687). The method in brief: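 HepG2 cells in MEM with 10% FBS, attached overnight at 37 C, were exposed to compound or DMSO for 1 hr at 37 C, 5% CO2. Blue fluorescence was read at 405/460 nm, with triamterene as reference fluorophore.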
For experiment [12], the target named is Glucocorticoid receptor (Homo sapiens) (UniProt P04150). Briefly: qHTS assay to identify small molecule agonists of the glucocorticoid receptor (GR) signaling pathway (AID 720691; active = well fitted activation curve with a large enough effect in the signal ratio in the repeat runs, not every such curve was filed as active; the % refers to the signal ratio). Summed up: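 Measures GR pathway activation through a GRE-beta-lactamase reporter stably integrated in HeLa cells, with 18 h compound treatment at 37 C and fluorescence detection using a FRET substrate.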

Experiment [13] in a line: qHTS assay for small molecules that induce genotoxicity in human embryonic kidney cells expressing luciferase-tagged ATAD5 - cell viability (AID 651634; calls by dose curve; note: nearly all actives have a fitted effect of over 25% in size). Summed up:
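15.5 hr compound or vehicle exposure of HEK293T cells expressing luciferase-tagged ATAD5 at 37C; live-cell protease activity is read by fluorescence after 30 min of CellTiter-Fluor.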

The nature of experiment [14]: qHTS assay to test for compound auto fluorescence at 535 nm (green) in HEK293 cell free culture (AID 720682). The method in brief: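 No cells present: wells hold DMEM supplemented with 10% FBS, into which compound or vehicle is pinned. Green emission is then recorded (485 nm excitation, 535 nm emission) and scaled to fluorescein.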
Experiment [15] addresses Glucocorticoid receptor (Homo sapiens) (UniProt P04150). Briefly: qHTS assay to identify small molecule antagonists of the glucocorticoid receptor (GR) signaling pathway (AID 720692; active = well fitted inhibition curve with a large enough effect in the signal ratio in the repeat runs, not every such curve was filed as active; the % refers to the signal ratio; note: potency is the fitted concentration of half-maximal effect). Summed up: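 Tox21 10K library screened in concentration-response for blockade of dexamethasone (5 nM final)-induced GRE-bla reporter activity in HeLa cells; 18 h treatment, fluorescence read.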

Experiment [16] in a line: qHTS assay for small molecule disruptors of the mitochondrial membrane potential - cell viability (AID 720634; calls by dose curve; note: nearly all actives have a fitted effect of over 20% in size; note: potency is the fitted concentration of half-maximal effect). Summed up:
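In this qHTS format, HepG2 cells plated overnight were pinned with compound, incubated 1 hr, and assayed for ATP luminescence with CellTiter-Glo after m-MPI dye addition.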

The nature of experiment [17]: qHTS assay to test for compound auto fluorescence at 460 nm (blue) in HEK293 cells (AID 720678). Summed up: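 Blue-channel (Ex/Em 405/460 nm) intensity measured in HEK293 cultures after overnight compound exposure at 37C; signal expressed relative to triamterene. Cells plated 2,000 per well in 10% dialyzed FBS medium and allowed 4-5 hr to attach.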
The nature of experiment [18]: qHTS assay to test for compound auto fluorescence at 535 nm (green) in HepG2 cell free culture (AID 720686).
Experiment [19] can be described thus: qHTS assay for small molecule disruptors of the mitochondrial membrane potential (AID 720635). Note: potency is the fitted concentration of half-maximal effect. Summed up: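 HepG2 cells exposed to compound 1 hr at 37C, then Mito-MPS dye 30 min. Ratio read of aggregate (540/590 nm) versus monomer (490/535 nm) fluorescence.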

Sequence of Glucocorticoid receptor (Homo sapiens) (P04150 whole entry, looked up): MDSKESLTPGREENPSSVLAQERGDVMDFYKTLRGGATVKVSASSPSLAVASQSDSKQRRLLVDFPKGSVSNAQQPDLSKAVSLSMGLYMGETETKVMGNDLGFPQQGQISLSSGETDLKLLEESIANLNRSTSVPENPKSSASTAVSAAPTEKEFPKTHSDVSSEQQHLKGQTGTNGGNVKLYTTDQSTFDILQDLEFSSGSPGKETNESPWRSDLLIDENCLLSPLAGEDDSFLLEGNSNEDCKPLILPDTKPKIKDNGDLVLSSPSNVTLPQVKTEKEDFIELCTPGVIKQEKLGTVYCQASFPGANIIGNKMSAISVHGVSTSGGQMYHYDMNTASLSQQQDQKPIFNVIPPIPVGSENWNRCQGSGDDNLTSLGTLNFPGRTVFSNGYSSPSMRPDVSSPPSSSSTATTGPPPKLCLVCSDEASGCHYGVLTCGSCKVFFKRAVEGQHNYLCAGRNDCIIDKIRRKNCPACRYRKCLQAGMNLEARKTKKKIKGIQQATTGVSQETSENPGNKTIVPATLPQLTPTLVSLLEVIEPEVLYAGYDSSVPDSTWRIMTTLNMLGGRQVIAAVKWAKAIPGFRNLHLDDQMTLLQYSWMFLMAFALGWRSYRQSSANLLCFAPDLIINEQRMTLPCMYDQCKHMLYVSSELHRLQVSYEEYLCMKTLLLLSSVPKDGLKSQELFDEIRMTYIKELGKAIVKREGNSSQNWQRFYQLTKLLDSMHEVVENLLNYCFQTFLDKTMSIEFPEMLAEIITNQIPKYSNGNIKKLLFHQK

Take `CCOP(=S)(OCC)SCSP(=S)(OCC)OCC`: the Potency entry in [1] and in experiment [2] was “inactive” throughout. Further, the result in experiment [3], in experiment [4], in experiment [5], in experiment [6], in experiment [7] and in experiment [8] was inactive. The molecule was classed as inactive in experiment [9], in experiment [10], in experiment [11] and in experiment [12].
In the case of `CC(C)(C)C(=O)C(Oc1ccc(Cl)cc1)n1cncn1` (stereo unspecified), the Potency result in experiment [1], in experiment [2], in experiment [13] and in [15] was “inactive” throughout. Besides, the call in [3], in [4], in experiment [5], in experiment [7], in experiment [14] and in [8] was inactive. Moreover, the molecule was classed as inactive in experiment [9], in [10], in experiment [11] and in [12].
As to `O=C(O)c1cccc(Cl)c1`, the Potency entry in [1], in [2] and in [16] was “inactive” in each case. Moreover, the call in [3], in experiment [4], in [17], in experiment [5], in [7] and in experiment [14] was inactive. The call in experiment [8], in experiment [9], in experiment [18] and in [11] was inactive.
`COc1cc(OC)nc(Sc2cccc(Cl)c2C(=O)O)n1`: the Potency result in experiment [1], in experiment [2], in [16] and in experiment [19] was “inactive” throughout. The molecule was classed as inactive in experiment [3], in experiment [4], in experiment [17], in [5], in [7] and in [14]. For the same molecule, the molecule was classed as inactive in experiment [8], in experiment [9], in experiment [18], in [11] and in experiment [12].
For `CC(Cl)(Cl)[N+](=O)[O-]`, the Potency entry in experiment [1], in experiment [2], in experiment [16], in experiment [19] and in experiment [15] was “inactive” in each case. Besides, the call in experiment [3], in [4], in [17], in experiment [5], in experiment [6] and in [7] was inactive. In addition, the result in experiment [14], in experiment [8], in experiment [9], in experiment [10], in experiment [18] and in [11] was inactive. The result in experiment [12] was inactive.
For the molecule `CCc1cc2c(s1)-n1c(C)nnc1CN=C2c1ccccc1Cl`, the Potency in experiment [1] is 26.6 µM (active); in experiment [15], 19 µM (active). Further, the Potency result in experiment [2] and in experiment [13] was “inactive” throughout. The outcome in experiment [3], in experiment [4], in [17], in [5], in [6] and in [7] was inactive. The call in [8], in [9], in experiment [10], in experiment [18], in [11] and in experiment [12] was inactive.
For the molecule `O=C(Nc1ccccc1)N(Cc1ccc(Cl)cc1)C1CCCC1`, the Potency entry in experiment [1] and in experiment [2] was “inactive” throughout. The Potency in [16] is 61.1 µM (active); in experiment [19], 15.4 µM (active). The molecule was called inactive in [3], in [4], in experiment [17], in experiment [5], in [6] and in experiment [7]. Also, the molecule was called inactive in experiment [8], in experiment [9], in experiment [10], in [18], in experiment [11] and in [12].
Take `CCOP(=S)(OCC)Oc1cc(-c2ccccc2)on1`: the Potency result in experiment [1], in experiment [2] and in [13] was “inactive” each time. The result in [3], in experiment [4], in [17], in experiment [5], in experiment [6] and in experiment [7] was inactive. The call in [14], in experiment [8], in experiment [9], in experiment [10], in [11] and in experiment [12] was inactive.
`COC(=O)c1ccccc1S(=O)(=O)NC(=O)N(C)c1nc(C)nc(OC)n1`: the Potency entry in experiment [1], in experiment [2], in [13] and in [15] was “inactive” throughout. The outcome in [3], in experiment [4], in experiment [17], in experiment [5], in experiment [6] and in [7] was inactive. The molecule was classed as inactive in [14], in [8], in experiment [9], in [10], in [18] and in [11]. Besides, in [12], the molecule was called inactive.
